RE007 growth inh = less growth of the S. pombe RE007 Vpr strain. S. pombe RE007 Vpr strain, BacTiter-Glo ATP luminescence, 24 h. Potency, µM (titrated, usually from 92.2 µM), for inactives: top-dose activity change, negative = less growth, hits mostly inhibitors. hit rate 0.21% among 360,000; active = well fitted falling curve with a large enough effect; inconclusive = small, poorly fitted or top-dose-only effect; inactive = no such curve, though single readings can be large or run the other way; note: potency is the fitted concentration of half-maximal effect; nearly all actives have a fitted effect of over 50% in size
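Fission yeast strain RE007, carrying one chromosomally integrated HIV-1 vpr copy, was seeded at OD 0.01 in PMG+AL medium with 23 nL pinned compound. After 24 h at 30 °C and 99% humidity, viability was read by BacTiter-Glo luminescence.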
TbPYK inhibitor = blocks Trypanosoma brucei pyruvate kinase; AID 624173; Potency, µM (doses to about 76.8 µM), without a hit: at the highest dose activity, negative = inhibition, most hits filed as inhibitors; TbPYK enzyme, Kinase-Glo Plus ATP luminescence, 45 min; hit rate 0.12% among 410,000; note: potency is the fitted concentration of half-maximal effect; nearly all actives have a fitted effect of over 50% in size
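TbPYK + substrate in 50 mM TEA pH 7.2, 100 mM KCl, 10 mM MgCl2, 0.05% BSA, 0.01% Tween-20; cpd pinned; ADP 130 uM final; 45 min RT; Kinase-Glo Plus 10 min; luminescence endpoint.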
FMDV inh = antivirals against foot and mouth disease virus; Potency, µM (highest dose often 57.9 µM), for the others: at the highest dose activity change, negative = inhibition, hits mostly inhibitors; AID 1159524; hit rate 1.2% among 410,000; FMDV antiviral cell-based qHTS; calls by dose curve; tested in HEK293T cells; note: read-out not given here; potency is the fitted concentration of half-maximal effect; nearly all actives have a fitted effect of over 45% in size
HCMV antiviral = inhibitors of human cytomegalovirus; activity change, negative = inhibition, % at 57.5 µM; AID 1259415; HFF cells, HCMV-luciferase reporter, 72 h; active compounds read low; hit rate 4.5% among 410,000; in the data active = activity change below about -60%; inconclusive = no clear call, values can overlap the other calls; inactive = above about -39%
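Two compound doses tested in HFFs infected with HCMV-luciferase, MOI 1 PFU/cell, 72 h at 37C. Lysate luminescence read with OneGlo; data normalized against buffer-only and 10uM Salinomycin inhibitor controls.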
Sm TGR block = blocks Schistosoma mansoni thioredoxin glutathione reductase | Q962Y6 | purified TGR, DTNB reduction, TNB absorbance 405 nm | Potency, µM (series often up to 114 µM), for inactives: at the highest dose activity change, negative = inhibition, hits mostly inhibitors | hit rate 3% among 360,000; note: potency is the fitted concentration of half-maximal effect; nearly all actives have a fitted effect of over 60% in size
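First, TGR (20 nM dispensed) and NADPH were mixed with compound. Second, a 15 min room-temperature incubation followed. Third, further NADPH and then DTNB were added to start the reaction. Finally, TNB absorbance was monitored kinetically.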
FBPA Giardia inh = inhibitors of Giardia lamblia fructose-1,6-bisphosphate aldolase; A8B2U2; purified Giardia FBPA; Potency, µM (highest dose often 59.6 µM), for the others: at the highest dose activity, negative = inhibition, actives largely listed as inhibitors; hit rate 0.71% among 290,000; note: potency is the fitted concentration of half-maximal effect; nearly all actives have a fitted effect of over 55% in size
Target sequence (A8B2U2 whole entry, looked up): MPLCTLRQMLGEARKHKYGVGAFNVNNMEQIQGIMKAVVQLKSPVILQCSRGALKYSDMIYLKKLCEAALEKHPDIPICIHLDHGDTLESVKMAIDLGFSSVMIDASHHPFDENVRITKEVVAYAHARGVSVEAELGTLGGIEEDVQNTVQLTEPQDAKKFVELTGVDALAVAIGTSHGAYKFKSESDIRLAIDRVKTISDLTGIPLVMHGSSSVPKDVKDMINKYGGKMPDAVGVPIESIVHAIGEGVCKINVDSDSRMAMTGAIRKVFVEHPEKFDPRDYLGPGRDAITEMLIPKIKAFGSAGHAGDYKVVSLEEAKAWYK
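40 nM FBPA preincubated 10 min at RT with compound (up to 57.5 uM final), then substrate plus GAPDH/TPI/NAD/arsenate coupling and diaphorase/resazurin added. Fluorescence read after 20 min at RT, 525/598 nm.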
* marks the source's active call; other numbers are inactive results; ? = inconclusive; . = no result given; + = active, no number; [ ] = remark or other dose. Only some compounds are listed: those with a hit (about 7.7% of all), similar ones and a draw of the others. Unless noted, calls come from the whole dose curve; as a rule, active = well fitted curve in the direction sought with a large enough effect; inconclusive = small, poorly fitted or top-dose-only effect, or another doubt; inactive = no such curve, though single readings can be large; an effect the other way counts as inactive or inconclusive. % is set by controls: 0 for no effect and ±100 for the full control effect.

SMILES | RE007 growth inh | TbPYK inhibitor | FMDV inh | HCMV antiviral | Sm TGR block | FBPA Giardia inh
CN1CCCCC(NC(=O)c2cccc(F)c2)C1=O (configuration not stated) | . | . | . | -34.5 | . | .
O=C1COc2ccc(-c3csc(=Nc4ccc(OC(F)F)cc4)n3CC3CCCO3)cc2N1 (configuration not stated) | -5.8% | 4.9% | 22.4µM* | -93.6* | -11.4% | -3.1%
Cn1c2c(c(=O)n(C)c1=O)C(C(F)(F)F)(C(F)(F)F)N=C(c1ccccc1Cl)N2 | 1.8% | -1.1% | ? | -10.3 | -2.8% | 6.9%
Cc1ccc(C(=O)c2cc([N+](=O)[O-])ccc2N2CCCCC2)c(C)c1 | -7.3% | 8.3% | ? | -91.9* | 6.6% | -4.5%
CCC(C)(C)n1nnnc1C(c1ccccc1)N1CCc2ccccc2C1 (configuration not stated) | 32.5% | 0.3% | ? | 7.4 | ? | -1.0%
CC[C@H](C)[C@@H](C(=O)N1CCCC1c1nccs1)N(C)C(=O)[C@H](CC(C)C)N(C)C(=O)[C@H](Cc1ccc(OC)cc1)N(C)C(=O)/C=C(\C)OC (some centres not stated) | 4.0% | -2.8% | 0.0% | 11.3 | . | .
C[C@H](NC(=O)c1[nH]cnc1C(=O)Nc1cccc(Cl)c1)c1ccccc1 | 9.1% | -4.2% | -1.5% | ? | -3.3% | .
Cc1ccccc1-n1cnc2c(sc3nc(N4CCOCC4)c4c(c32)CCCC4)c1=O | -0.9% | -8.1% | -18.4% | -89.1* | 7.6% | -11.5%
COc1ccc(-c2nc(CS(=O)CC(=O)NCCc3ccc(Cl)cc3)c(C)o2)cc1OC (configuration not stated) | . | -5.2% | -12.6% | -19.6 | ? | .
Cc1cc(NC(=O)COc2ccccc2)cc(-c2nc3ccccc3o2)c1O | . | 2.6% | 6.2% | 2.2 | -11.2% | .
CN1/C(=C\C(=O)c2ccco2)C(C)(C)c2ccccc21 | ? | 0.8% | ? | -71.2* | 44.7µM* | -23.1%
Cc1ccc2ccc3ccc(C)nc3c2n1 | ? | 5.9% | -24.0% | -94.1* | -5.8% | ?
CC(=O)Nc1ccc(NC(=O)C2(c3cccs3)CCOCC2)cc1 | . | -0.9%[15.4 µM] | -6.5% | + | 3.5% | .
COC1C(O)C(C)OC(OC2C(Oc3cccc4c(O)c5c(=O)oc6ccc(C)c7c(=O)oc(c34)c5c67)OC(C)C(O)C2O)C1O (configuration not stated) | ? | -11.6% | ? | -97.2* | . | .
COC(=O)c1ccccc1NC(=O)CSc1nnnn1-c1ccc(C)cc1C | 9.8% | 0.4% | 31.6µM* | -37.1 | 16.9% | 4.3%
C=CCN1C(=O)C(O)(CC(=O)c2ccco2)c2cc(Br)ccc21 (configuration not stated) | 11.3% | 1.9% | -16.9% | -81.8* | -10.4% | -0.6%
Cc1ccc(/C=C/C(=O)Nc2ncc(C)s2)o1 | -9.5% | ? | 9.2% | 40.3 | 25.1µM* | ?
COC(=O)c1ccccc1-c1ccc(/C=N/Nc2nc(N3CCCC3)nc(N3CCCC3)n2)o1 | 0.4% | -1.8% | 22.4µM* | -7.2 | -14.1% | -4.7%
COc1ccc(C=Cc2ccc3ccccc3n2)c(OC)c1 | ? | -20.1% | ? | -87.6* | . | .
CCOC(=O)c1cnc(-n2nc(C)cc2C)nc1NCCc1ccccc1 | -5.3% | -2.3% | ? | -92.4* | -4.7% | 14.2%
O=C(O)c1ccc(NC(=S)NC(=O)c2ccc(-c3ccc(Br)cc3)o2)cc1 | -4.7% | -11.3% | -1.7% | 17.7 | 31.6µM* | ?
COc1ccc2c(c1O)-c1c(OC)c(OC)cc3c1[C@@H](C2)N(C)CC3 | . | . | 15.1% | . | . | -15.6%
CC1=C(Nc2ccc(C(=O)O)cc2)C(=O)c2ccccc2C1=O | -19.7% | 5.2% | 8.8% | 75.7 | 22.4µM* | ?
CCOC(=O)NC1(NC2CCCCC2)Oc2ccccc2O1 | 14.1% | -9.4% | 2.4% | ? | 15.8µM* | -28.5%
COc1ccccc1OCc1cc(C(=O)N2CCN(C)C(c3ccccc3)C2)no1 (configuration not stated) | 0.4% | -3.8% | 7.3% | 140.8 | -0.4% | .
SMILES | RE007 growth inh | TbPYK inhibitor | FMDV inh | HCMV antiviral | Sm TGR block | FBPA Giardia inh
CC1=CCC2C(=O)N(c3ccc(C(=O)Nc4ccccc4Cl)cc3)C(=O)C2C1 (configuration not stated) | -5.2% | 4.2% | 0.0% | -102.5* | -2.4% | -12.2%
O=C(/C=C/c1ccco1)c1cccnc1 | . | -12.0% | -14.8% | -20.3 | 12.6µM* | 1.7%
CCCCc1c(-c2ccccc2OC)ncn1Cc1ccc(Cl)cc1 | ? | -5.5% | ? | -29.6 | . | .
CC(=O)Nc1ccc(-c2csc(NCc3ccccc3)n2)cc1 | -4.0% | 6.7% | 53.5% | 84.3 | . | -6.6%
Cc1nc2sc(C(=O)N(C)Cc3ccccc3)c(NC(=O)c3ccccc3)c2c(C)c1Cl | . | 3.6% | ? | 6.0 | 2.1% | .
Cc1ccc2c(c1)C(c1ccc(F)cc1)N(C(=O)COc1ccc(Cl)cc1Cl)CC(=O)N2 (configuration not stated) | . | 2.3% | ? | -60.2* | 12.8% | .
Cc1ncc2c(c1CNC(=O)c1ccc3c(c1)OCO3)CCN(C(=O)c1cc3ccccc3o1)C2 | . | . | -7.8% | . | . | .
O=C(NC1CCCc2c1cnn2-c1cc(F)cc(F)c1)c1ccncc1 (configuration not stated) | 0.5% | 0.0% | 0.0% | -22.3 | 0.3% | .
CC1(C)C[C@H]2C=C(C=O)[C@]3(C=O)C[C@]3(C)[C@H]2C1 | 3.7% | 0.0% | 25.1µM* | 9.4 | 50.1µM* | -3.3%
CCOC(=O)c1c(NC(=O)C(C)Sc2cn(CCNC(=O)c3ccccc3OC)c3ccccc23)sc2c1CCC2 (configuration not stated) | . | -10.1% | -20.3% | -7.5 | -22.8% | .
CCCCCCn1cnc2c(c1=O)c1nc3ccccc3nc1n2Cc1cccs1 | -6.9% | -2.8% | ? | 10.1 | 5.4% | 8.1%
Cn1c(O)c(/C=N/NC(=O)c2ccncc2)c(=O)[nH]c1=S | 40.2% | -29.9% | -15.8% | 23.2 | -25.7% | 0.4%
NS(=O)(=O)c1ccc(CCNC(=O)CNC(=O)COc2ccccc2)cc1 | 5.0% | 1.4% | -1.2% | -7.2 | -9.3% | -4.7%
COc1ccc2[nH]cc(CCNc3ncnc4ccc(-c5ccccc5C#N)cc34)c2c1 | . | . | -23.2% | . | . | -3.7%
COc1ccc(-c2nc(N)nc(C)c2-c2ccc(Cl)cc2)c(O)c1 | 0.6% | 3.5% | ? | ? | -11.7% | -6.0%
Cc1cc(C)c2c(c1)C1C=CCC1C(c1ccc(S(=O)(=O)N3CCOCC3)cc1)N2 (configuration not stated) | 9.3% | -11.0% | . | -0.2 | 1.58µM* | 0.8%
CN1CCN(C(=O)c2cc(COc3c(F)cccc3F)on2)CC1c1ccccc1 (configuration not stated) | -11.4% | -9.1% | 8.2% | 24.2 | 3.98µM* | 1.9%
CC(=O)OCC(NC(=O)C(CCCCNC(=O)OCc1ccccc1)NC(=O)OC(C)(C)C)C1OC(n2cc(C)c(=O)[nH]c2=O)C(OC(C)=O)C1OC(C)=O (configuration not stated) | . | . | . | . | . | -0.2%
COc1ccc(OC)c(Nc2ncnc3ccccc23)c1 | 0.8% | 1.7% | 16.4% | -23.2 | 0.0% | -7.3%
O=C(CSc1nnc(-c2ccncc2)n1Cc1ccco1)c1ccc(Cl)cc1 | -0.9% | -27.9% | -28.8% | -18.7 | 0.891µM* | -7.2%
CCOc1ccc(NC(=O)CSc2nccn2-c2cccc(C)c2C)cc1 | . | -1.5% | -1.2% | -22.1 | 4.0% | .
CC[C@@H](C)[C@H](C(CC(=O)N1CCCC1[C@@H](OC)[C@H](C)C(=O)N[C@H](Cc1ccccc1)c1nccs1)OC)N(C)C(=O)[C@H](NC(=O)[C@@H](C(C)C)N(C)C)C(C)C (some centres not stated) | -0.1% | -9.4% | -12.4% | -90.7* | . | .
O=C1C(Cl)=C(Nc2ccccc2)C(=O)c2ccccc21 | 6.1% | -2.8% | 39.8µM* | -0.2 | 1µM* | ?
CCc1nnc(SC(CC)C(=O)NCCOC)c2cc3occc3n12 (configuration not stated) | . | 4.6% | -19.5% | -32.5 | -1.1% | .
